Laboratory results as given in PubChem BioAssay AID602292 (National Center for Advancing Translational Sciences (NCATS), 2012).
The whole screen tested about 1,300 compounds, of which about 380 (29%) were called active. About 37% were inconclusive and are not listed. This is one part of the list. Values without a mark were called inactive. Calls follow the shape of the dose curve; as a rule, active = well fitted inhibition curve with a large enough effect; inconclusive = small, poorly fitted or top-dose-only effect; inactive = flat fitted curve, though single readings scatter.

What follows are compounds tested against Thyrotropin receptor (Homo sapiens) (UniProt P16473) (assay: qHTS for antagonists of the Thyroid Stimulation Hormone Receptor: Hit Validation in Primary Screen). Conditions: TSHR-expressing cells, cAMP antagonist mode; series mostly up to 58 µM; activity change, negative = inhibition: at the top concentration.
Method in brief: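 TSHR-expressing cells were pretreated with compound, then stimulated with TSH at EC80 (4nM final) for 2 hours at 37 deg C. Cellular cAMP measured by competitive HTRF (anti-cAMP cryptate, cAMP-d2) after 30 min at room temperature.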
% is scaled to controls: 0 for no effect and ±100 for the full control effect; potency is read from the fitted curve at half-maximal effect.
Also: nearly all actives have a fitted effect of over 80% in size.
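For activity change, negative = inhibition in this document: cAMP by competitive HTRF where cellular cAMP lowers the 665 nm FRET signal.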

Thyrotropin receptor (Homo sapiens), sequence (P16473 whole entry, looked up): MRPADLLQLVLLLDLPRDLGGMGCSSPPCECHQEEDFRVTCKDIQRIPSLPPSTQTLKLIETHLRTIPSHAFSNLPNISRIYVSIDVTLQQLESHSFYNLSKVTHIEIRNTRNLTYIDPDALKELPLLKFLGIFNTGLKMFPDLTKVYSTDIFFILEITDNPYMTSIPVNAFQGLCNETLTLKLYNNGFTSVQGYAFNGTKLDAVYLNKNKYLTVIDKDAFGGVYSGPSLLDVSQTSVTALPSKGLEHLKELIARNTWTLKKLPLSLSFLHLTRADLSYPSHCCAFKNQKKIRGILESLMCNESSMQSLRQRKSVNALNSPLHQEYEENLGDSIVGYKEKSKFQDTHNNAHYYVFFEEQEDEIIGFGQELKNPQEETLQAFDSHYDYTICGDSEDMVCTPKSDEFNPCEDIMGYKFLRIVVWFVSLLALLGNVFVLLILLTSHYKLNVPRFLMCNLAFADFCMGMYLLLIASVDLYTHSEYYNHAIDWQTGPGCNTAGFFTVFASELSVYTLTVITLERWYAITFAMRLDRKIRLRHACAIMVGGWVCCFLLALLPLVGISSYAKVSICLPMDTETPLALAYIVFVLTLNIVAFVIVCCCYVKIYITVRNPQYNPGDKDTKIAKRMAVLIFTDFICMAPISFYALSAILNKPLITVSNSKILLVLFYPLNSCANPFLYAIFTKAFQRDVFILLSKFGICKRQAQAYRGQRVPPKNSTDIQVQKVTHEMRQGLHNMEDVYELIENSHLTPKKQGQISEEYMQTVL

Question: How did the Potency turn out when `CCOC(=O)c1c(NC(=O)/C=C/C(=O)O)sc(C)c1-c1ccc(Cl)cc1` was run?
Answer: 21.3 µM (active)

Question: For `Cc1ccc(-c2cnc(C3CC3)o2)cc1S(=O)(=O)Nc1ccccc1`, which Potency is on record?
Answer: 30.1 µM (active)

Question: `CCOc1ccccc1N1CCN(C(=O)CCCN2C(=O)c3cccc4cccc(c34)C2=O)CC1` was tested. Which Potency did it give?
Answer: 30.1 µM (active)

Question: With `COc1cc([N+](=O)[O-])cc(/C=C2/SC(=S)N(Cc3ccccc3)C2=O)c1O` as the compound, how does the Potency read?
Answer: 10.7 µM (active)

Question: Which “activity change, negative = inhibition” value does the source give for `CCOC(=O)c1[nH]c2cc(OC)c(OC)cc2c1NC(=O)c1ccc2c(c1)OCO2` here?
Answer: -2.79%

Question: `CCc1nn(CC(=O)N2CCCCCC2)c(=O)c2cc3ccccc3n12` was tested. Which “activity change, negative = inhibition” value did it give?
Answer: -6.57%

Question: For `Cc1cc(-n2c(C)cc(C(=O)CSc3[nH]c(=O)cc(C(F)(F)F)c3C#N)c2C)no1`, which Potency is on record?
Answer: 9.53 µM (active)

Question: How did the Potency turn out when `COc1ccc(-c2sc3ccc(N4CCOCC4)cc3c2C#CCO)cc1` was run?
Answer: 19 µM (active)

Question: With `O=C(Nc1ccc(Cl)c(Cl)c1)Nc1ccccc1O` as the compound, how does the Potency read?
Answer: 21.3 µM (active)

Question: With `N#Cc1c(C(F)(F)F)cc(-c2ccc(Cl)cc2)[nH]c1=O` as the compound, how does the Potency read?
Answer: 10.7 µM (active)

Question: For `O=C(Nn1cnnc1)C(c1ccccc1)c1ccccc1`, which “activity change, negative = inhibition” value is on record?
Answer: -7.72%

Question: For `CC(=O)N1c2ccc(S(=O)(=O)NCCC(=O)Nc3ccccc3C)cc2CC1C` (stereo not given), which “activity change, negative = inhibition” value is on record?
Answer: -0.317%

Question: With `CN(C)S(=O)(=O)N1CCN(c2ccnc3cc(Cl)ccc23)CC1` as the compound, how does the “activity change, negative = inhibition” value read?
Answer: -7.84%

Question: `CCOc1cc(NC(=O)C2CC2)c(OCC)cc1NC(=O)c1cccc(F)c1` was tested. Which “activity change, negative = inhibition” value did it give?
Answer: -9.28%

Question: With `Cc1ccc(S(=O)(=O)N(Cc2ccccc2)c2ccccc2C(=O)N2CCCCC2)cc1` as the compound, how does the “activity change, negative = inhibition” value read?
Answer: -7.23%

Question: `COc1ccccc1CNC(=O)CSc1nc(N)c(C#N)c(-c2cccs2)c1C#N` was tested. Which Potency did it give?
Answer: 37.9 µM (active)

Question: Which Potency does the source give for `CCCc1ccc(-c2c(C)sc(NC(=O)c3ccnn3C)c2C#N)cc1` here?
Answer: 23.9 µM (active)

Question: With `CCN(CC)c1ccc2nc3ccccc3[n+](CC)c2c1` as the compound, how does the Potency read?
Answer: 13.5 µM (active)

Question: With `Cc1cccc(OCc2nnc(SCC(=O)N3c4ccccc4CCc4ccccc43)o2)c1` as the compound, how does the “activity change, negative = inhibition” value read?
Answer: -4.87%

Question: `CCc1ccccc1NC(=O)C1CCCN(S(=O)(=O)c2ccc3c(c2)CC(C)N3C(C)=O)C1` (stereo not given) was tested. Which “activity change, negative = inhibition” value did it give?
Answer: -5.5%

Question: `Fc1ccc2[nH]c3c(N4CCN(c5ccccc5)CC4)ncnc3c2c1` was tested. Which Potency did it give?
Answer: 30.1 µM (active)

Question: For `COC(=O)c1ccc(C2C(Oc3ccccc3C)C(=O)N2CCc2ccc(OC)c(OC)c2)cc1` (stereo not given), which “activity change, negative = inhibition” value is on record?
Answer: -6.94%

Question: Which Potency does the source give for `O=C(CSc1nnc(-c2ccncc2)n1Cc1ccco1)Nc1nc(-c2ccccc2)cs1` here?
Answer: 21.3 µM (active)

Question: With `Cc1ccc(NC(=S)c2nc3ccccc3s2)cc1` as the compound, how does the “activity change, negative = inhibition” value read?
Answer: -10.7%

Question: `N#C/C(=C\c1ccc(O)c([N+](=O)[O-])c1)c1nc2ccccc2s1` was tested. Which Potency did it give?
Answer: 6.75 µM (active)

Question: `CC1CCC(C(C)C)C(OC(=O)Cn2c(-c3ccccc3)[n+](C)c3ccccc32)C1` (stereo not given) was tested. Which Potency did it give?
Answer: 30.1 µM (active)

Question: For `CC(=O)N1c2ccc(S(=O)(=O)N(C)CC(=O)N(C)Cc3ccccc3)cc2CC1C` (stereo not given), which “activity change, negative = inhibition” value is on record?
Answer: -5.7%

Question: Which “activity change, negative = inhibition” value does the source give for `COC(=O)c1ccc(NC(=O)c2ccccc2)o1` here?
Answer: -9.82%

Question: Which “activity change, negative = inhibition” value does the source give for `O=C(c1ccco1)N1N=C(C2CCCCC2)CC1(O)C(F)(F)F` (stereo not given) here?
Answer: -1.58%

Question: For `COC(=O)c1sc(-c2ccc(Cl)cc2)cc1NC(=O)/C=C/C(=O)O`, which Potency is on record?
Answer: 30.1 µM (active)

Question: `Clc1c(CSc2nc3ccccc3o2)nc2ccccn12` was tested. Which Potency did it give?
Answer: 23.9 µM (active)

Question: With `Cc1ccc(S(=O)(=O)NCCNc2ccc([N+](=O)[O-])cc2)cc1` as the compound, how does the “activity change, negative = inhibition” value read?
Answer: -6.89%

Question: `O=C(Nc1ccc(C(F)(F)F)cc1)c1csc(-c2ccncc2)n1` was tested. Which Potency did it give?
Answer: 60.1 µM (active)

Question: How did the “activity change, negative = inhibition” value turn out when `CS(=O)(=O)N(CC(=O)N1CCOCC1)c1cccc(F)c1` was run?
Answer: -1.09%

Question: Which Potency does the source give for `O=C(Nc1ccc([N+](=O)[O-])cc1Cl)c1cc(Cl)ccc1O` here?
Answer: 0.338 µM (active)

Question: `Cc1ccc(OC(F)F)c(NC(=O)Nc2cccc(C(F)(F)F)c2)c1` was tested. Which Potency did it give?
Answer: 26.9 µM (active)

Question: With `CN(Cc1ccco1)S(=O)(=O)c1csc(C(N)=O)c1` as the compound, how does the “activity change, negative = inhibition” value read?
Answer: -3.34%

Question: With `COc1cc2c(cc1OC)CN(C(=S)NC(=O)c1ccccc1)CC2` as the compound, how does the “activity change, negative = inhibition” value read?
Answer: 1.18%

Question: Which “activity change, negative = inhibition” value does the source give for `O=C(Nc1ccc2nc3n(c(=O)c2c1)CCCCC3)C(=O)N1CCN(c2ccccc2F)CC1` here?
Answer: -13.9%

Question: With `CCn1nc(C)cc1-c1nnc(Sc2ncc([N+](=O)[O-])s2)n1C` as the compound, how does the Potency read?
Answer: 15.1 µM (active)

Question: With `COCc1c(C(=O)Nc2cccc(S(=O)(=O)N3CCCCC3)c2)oc2ccccc12` as the compound, how does the “activity change, negative = inhibition” value read?
Answer: -16.5%

Question: For `CC(=O)c1cccc(NC(=O)c2sc3nc4n(c(=O)c3c2C)CCCC4)c1`, which “activity change, negative = inhibition” value is on record?
Answer: -17.4%

Question: With `O=C(N=C1SC2CS(=O)(=O)CC2N1c1ccc(F)cc1)C1CC1` (stereo not given) as the compound, how does the “activity change, negative = inhibition” value read?
Answer: -2.68%

Question: Which “activity change, negative = inhibition” value does the source give for `COc1ccc(CN2CCCN(C)CC2)c(OC)c1C` here?
Answer: -4.21%

Question: For `C/C(=N\NC(=O)c1nnn(-c2nonc2N)c1-c1ccc(Cl)c(Cl)c1)c1ccncc1`, which “activity change, negative = inhibition” value is on record?
Answer: -2.3%

Question: How did the Potency turn out when `CN(C)S(=O)(=O)Oc1cccc(C(=O)Nc2ccc(Cl)c(Cl)c2)c1` was run?
Answer: 26.9 µM (active)

Question: `CS(=O)(=O)N(Cc1ccccc1)c1ccc(C(=O)N2CCN(c3cccc(Cl)c3)CC2)cc1` was tested. Which “activity change, negative = inhibition” value did it give?
Answer: -7.49%

Question: With `O=C1NC(=S)S/C1=C\c1ccc(SCc2ccccc2)o1` as the compound, how does the Potency read?
Answer: 6.01 µM (active)

Question: For `O=S(=O)(Nc1cccc(-c2ccc(N3CCCCCC3)nn2)c1)c1ccc(F)cc1`, which “activity change, negative = inhibition” value is on record?
Answer: -6.89%

Question: Which “activity change, negative = inhibition” value does the source give for `CC1=C(C(=O)N2CCCC(N3CCN(c4ccccc4C)CC3)C2)OCCO1` (stereo not given) here?
Answer: -5.88%
